High-throughput results: PubChem, National Center for Advancing Translational Sciences (NCATS)
LmPK inhibitor: qHTS Assay for Inhibitors of Leishmania Mexicana Pyruvate Kinase (LmPK); Q27686; purified LmPK, Kinase-Glo ATP luminescence, 1 h; Potency, µM (top dose mostly 57.5 µM), inactives show at the top dose activity change, negative = inhibition, actives largely listed as inhibitors; actives 0.37% (n = 290,000); AID 1721, 2009
Target sequence (Q27686 whole entry, looked up): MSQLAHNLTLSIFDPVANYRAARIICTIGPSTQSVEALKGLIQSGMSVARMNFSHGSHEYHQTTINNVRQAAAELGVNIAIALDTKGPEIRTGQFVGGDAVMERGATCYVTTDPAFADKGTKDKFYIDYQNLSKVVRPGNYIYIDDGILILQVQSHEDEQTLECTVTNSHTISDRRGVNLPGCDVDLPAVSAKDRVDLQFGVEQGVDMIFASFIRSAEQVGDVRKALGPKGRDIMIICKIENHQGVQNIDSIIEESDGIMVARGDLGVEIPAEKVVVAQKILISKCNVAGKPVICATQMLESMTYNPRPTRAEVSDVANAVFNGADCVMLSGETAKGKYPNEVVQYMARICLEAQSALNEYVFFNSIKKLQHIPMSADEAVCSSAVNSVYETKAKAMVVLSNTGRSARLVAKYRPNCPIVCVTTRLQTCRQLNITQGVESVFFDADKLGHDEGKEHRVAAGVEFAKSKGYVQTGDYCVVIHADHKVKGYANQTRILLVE
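In 50 mM imidazole pH 7.2 with 7 mM MgCl2, LmPK (0.1 nM) turned over PEP (0.5 mM) and ADP (0.1 mM) for 1 h at room temperature. Luciferase read-out of ATP.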
Giardia FBPA inh: qHTS Assay for Inhibitors of Fructose-1,6-bisphosphate Aldolase from Giardia Lamblia; A8B2U2; purified Giardia FBPA; Potency, µM (titrated, usually from 59.6 µM), without a hit: top-dose activity, negative = inhibition, usual class: inhibitors; actives 0.71% (n = 290,000); AID 2451, 2010; note: nearly all actives have a fitted effect of over 55% in size
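Giardia FBPA (40 nM reagent) was preincubated 10 min at RT with compound (up to 57.5 uM final), then substrate plus GAPDH/TPI/NAD/arsenate coupling system with diaphorase/resazurin was added; resorufin fluorescence (525/598 nm) was read after 20 min.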
TbPYK inhibitor: qHTS of Trypanosoma Brucei Inhibitors; Potency, µM (highest dose often 76.8 µM), for the others: at the top dose activity, negative = inhibition, actives largely listed as inhibitors; actives 0.12% (n = 410,000); AID 624173, 2012; TbPYK enzyme, Kinase-Glo Plus ATP luminescence, 45 min; pyruvate kinase (Trypanosoma brucei), Q57TT1; note: nearly all actives have a fitted effect of over 50% in size
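Luminescence from Kinase-Glo Plus, added after a 45-minute room-temperature reaction, served as the end-point read-out. The enzyme and substrate were preincubated with compound before ADP (130 uM final) initiated turnover. Concentration-effect curves came from normalized qHTS data.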
AmpC no deterg: qHTS Inhibitors of AmpC Beta-Lactamase (assay without detergent); Potency, µM (titrated, usually from 57.1 µM), inactives show top-dose activity change, negative = inhibition, hits mostly inhibitors; AmpC nitrocefin hydrolysis, absorbance 480 nm, 0.0001% Triton; P00811; actives 0.52% (n = 330,000);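 note: plate controls were no compound for no effect and no enzyme for full effect; nearly all actives have a fitted effect of over 20% in size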
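20 mM phosphate pH 7.0 + 0.01% (detergent screen) or 0.0001% Triton X-100; 5.3 nM AmpC reagent; cpd preinc 15 min RT; nitrocefin (800 uM stock) to start; A480 q20 s × 4 min; Activity was normalised to no-enzyme and no-compound control wells.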
RE007 growth inh: qHTS Assay for Inhibitors of the HIV-1 protein Vpr | S. pombe RE007 Vpr strain, BacTiter-Glo ATP luminescence, 24 h | Potency, µM (doses to about 92.2 µM), for the others: at the top dose activity change, negative = less growth, most hits filed as inhibitors | actives 0.21% (n = 360,000) | AID 651644, 2012; active = well fitted falling curve with a large enough effect; inconclusive = small, poorly fitted or top-dose-only effect; inactive = no such curve, though single readings can be large or run the other way; note: nearly all actives have a fitted effect of over 50% in size
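Fission yeast strain RE007, carrying one chromosomally integrated HIV-1 vpr copy, was seeded at OD 0.01 in PMG+AL medium with 23 nL pinned compound. After 24 h at 30 °C and 99% humidity, viability was read by BacTiter-Glo luminescence.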
AmpC detergent: qHTS Inhibitors of AmpC Beta-Lactamase (assay with detergent); P00811; AmpC hydrolysis of nitrocefin, absorbance 480 nm, 0.01% Triton; Potency, µM (series often up to 114 µM), inactives show at the highest dose activity change, negative = inhibition, actives largely listed as inhibitors; actives 0.041% (n = 370,000); AID 485294, 2010;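 note: 0% = no-compound wells and -100% = no-enzyme wells; nearly all actives have a fitted effect of over 25% in size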
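20 mM phosphate pH 7.0 + 0.01% (detergent screen) or 0.0001% Triton X-100; 5.3 nM AmpC reagent; cpd preinc 15 min RT; nitrocefin (800 uM stock) to start; A480 q20 s × 4 min; Activity was normalised to no-enzyme and no-compound control wells.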
* hit, by the source's call; ? = inconclusive; . = no result shown; [ ] = another dose, or the depositor's remark. This is a sample that favours compounds with a hit; in the whole collection about 1.4% have one here. Unless noted, calls come from the whole dose curve; as a rule, active = well fitted curve in the direction sought with a large enough effect; inconclusive = small, poorly fitted or top-dose-only effect, or another doubt; inactive = no such curve, though single readings can be large; an effect the other way counts as inactive or inconclusive. Unless noted, % is set by controls: 0 for no effect and ±100 for the full control effect; potency is the fitted concentration of half-maximal effect.

SMILES | LmPK inhibitor | Giardia FBPA inh | TbPYK inhibitor | AmpC no deterg | RE007 growth inh | AmpC detergent
CCN(CC(=O)Nc1ccccc1OC)CC(=O)Nc1ccccc1C(F)(F)F | 3% | -5% | 6% | 75% | -2% | ?
N#C/C(C(N)=O)=c1/ccc2c(c1)N1C3=C(CCCC3)CC3CCCCC31N=2 (stereo not drawn) | 7.9µM* | -16% | ? | -35% | -22% | -10%
COc1ccc(C2=NO[C@@H]3C(=O)N(c4ccc5c(c4)OCCO5)C(=O)[C@H]23)cc1OC | -9% | -30% | 2% | -17% | 4% | ?
Cc1ccc(/C=C2\C(=O)NC(=S)N(c3ccccc3F)C2=O)s1 | 8% | -10% | 32µM* | -31% | -1% | 1%
CC1=C(C(=O)Nc2ccccc2)C(c2cccn2C)n2ncnc2N1 (stereo not drawn) | . | . | -6% | . | . | 17%
CCOC(=O)c1ccc(NC(=O)CCc2c(C)nc3c(c(C)nn3-c3ccccc3)c2C)cc1 | . | . | 1% | . | . | 18%
Cc1nnc(SCc2cc(=O)n3cccc(C)c3n2)s1 | . | . | -17% | . | . | 4%
COc1ccc(CCNC(=O)Cn2nnc(-c3cccc(C(F)(F)F)c3)n2)cc1OC | . | . | -1% | . | . | -1%
O=C(/C=C/c1cccc(F)c1)Nc1ccc(S(=O)(=O)Nc2ncccn2)cc1 | 2% | 7% | 0% | 11µM* | 0% | -3%
CCOc1ccc(NC(=O)c2cnn(-c3ccc(C)c(C)c3)c2C2CCN(C(=O)OC(C)(C)C)CC2)cc1 | . | . | -1% | . | . | 15%
COC(=O)c1ccc(-n2c(C)cc(C(=O)CCl)c2C)cc1 | 0% | 8% | -1% | -21% | 25µM* | -1%
O=C(/C=C/c1cccc(Cl)c1)c1ccc([N+](=O)[O-])o1 | . | . | -12% | -29% | 11µM* | ?
C=CCN(CC=C)S(=O)(=O)c1ccc(NC(=S)NC(=O)c2ccco2)cc1 | 1% | -29% | -10% | 35µM* | -4% | -13%
COc1ccc(O)c(-c2cc(-c3cccc(Br)c3)n[nH]2)c1 | 15% | 1% | -5% | 2.2µM* | ? | -9%
CCOCCCNC(=O)/C(C#N)=C/c1ccc([N+](=O)[O-])o1 | 6% | ? | 0% | -6%[11.4 µM] | 45µM* | -10%
COc1cc(/C=C/C(=O)c2ccc([N+](=O)[O-])o2)ccc1O | . | . | -5% | -11% | 13µM* | -4%
O=C(/C=C/c1ccccc1)N1CCN(Cc2cc(=O)n3nc(-c4ccccc4)sc3n2)CC1 | . | . | 3% | . | . | 19%
CC(=O)c1ccc2c(c1)C1C(Cl)C(Sc3ccccc3[N+](=O)[O-])CC1C(C(=O)O)N2 (stereo not drawn) | -6% | -3% | -12% | -46% | -4% | ?
Cc1cc(-c2n[nH]c(=S)n2/N=C/C=C/c2ccco2)n[nH]1 | 9% | ? | -38% | -29% | 6% | -2%
O=C(NCc1cccnc1)C1c2ccccc2C(=O)N1C1CCCC1 (stereo not drawn) | 0% | 4% | -8% | 20µM* | 3% | ?
O=Nc1c(O)c2ccccc2c2ccccc12 | . | . | 0% | . | 45µM* | .
O=C(Nc1ccc2c(c1)nc1n2CCSC1)c1ccccc1 | 16µM* | -21% | -18% | -23% | -15% | -9%
Cc1cc(/C=C2\SC(=S)NC2=O)c(C)n1-c1ccc(O)cc1 | -25% | 8% | -15% | 11µM* | 0% | -3%
N#C/C(=C\c1c(Cl)cccc1Cl)c1nc2ccccc2[nH]1 | 0% | -12% | -3% | 11µM* | -19% | -4%
CC(=O)OC1C(=O)OCC23CCC4(C)OC4C2OC2CC(OC(=O)C=CC=CC(=O)OCCC1C)C3(C)C21CO1 (stereo not drawn) | . | . | 0% | . | 5.6µM* | .
SMILES | LmPK inhibitor | Giardia FBPA inh | TbPYK inhibitor | AmpC no deterg | RE007 growth inh | AmpC detergent
CCc1ccccc1Nc1nn2c(=O)c3ccc(C(=O)NC4CCC(C)CC4)cc3nc2s1 (stereo not drawn) | . | . | -2% | . | . | 22%
O=c1c2cc([N+](=O)[O-])ccc2sn1-c1ccccc1 | . | . | 4.5µM* | . | 5.6µM* | .
CCOc1ccc(C=NNc2ccc(S(=O)(=O)Nc3ccccc3C(=O)O)cc2[N+](=O)[O-])cc1 | . | . | 4% | 28µM* | 7% | .
Cc1ccc(C(=O)c2ccc(C)cc2)cc1 | 0% | 1% | 3% | -15% | -4% | -5%
S=C(NCc1ccccc1)NCc1ccco1 | 1% | 1% | -8% | -23% | -3% | ?
COc1cccc(OC)c1C(=O)NC(C)CCc1ccccc1 (stereo not drawn) | -3% | 0% | -4% | -8% | -3% | ?
Oc1ccc(/C=N/N2CCOCC2)c(O)c1O | -3% | 5.6µM* | ? | -27% | -19% | -8%
CCN1CCN(C(=O)c2ccc(-c3nc4ccccc4s3)s2)CC1 | -5% | 4% | -3% | 171% | -10% | -1%
CCc1c(C)sc(NC(=O)c2cccs2)c1C#N | -5% | ? | -16% | -27% | -17% | 2%
COc1ccc2c(c1OC)C(=O)OC2Nc1nc(-c2cc3cc(Br)ccc3oc2=O)cs1 (stereo not drawn) | -17% | 2% | 5% | 32µM* | ? | -11%
CCC(=O)C(Cc1ccccc1)(Cc1ccccc1)CC(C)N(C)C (stereo not drawn) | . | . | -5%[157 µM] | . | . | .
O=C(O)c1cc[c]([Hg][Cl])cc1 | . | ? | 18µM* | -3% | ? | ?
CCCCCCOc1ccc(N2C(=O)CC(SCCN)C2=O)cc1 (stereo not drawn) | -12% | ? | -2% | 28% | -13% | 1%
O=C(CS(=O)(=O)c1cccc2nsnc12)NCc1ccc(Cl)cc1 | . | . | -1% | . | . | -8%
Cc1ccc(NS(=O)(=O)c2cc(C(=O)Nc3cccnc3)ccc2C)cc1 | -4% | . | 6% | 28µM* | 2% | 6%
Cc1ccc2c(c1)COc1c3ccc(C(=O)N4CCOCC4)cc3nn1-2 | 16µM* | 6% | -15% | 60% | -33% | 4%
COc1ccc(C(=O)Nc2nnc(SCc3cc(=O)n4cccc(C)c4n3)s2)cc1 | . | . | 0% | . | . | 6%
